Hit rate of the full screen: of about 5,500 compounds, about 2,000 (36%) were called active. Another 18% or so got no clear call; they are omitted. Rule as the data show it: active = normalized growth mostly below about 0.91 (no sharp cut-off); inconclusive = no clear call, values can overlap the other calls; inactive = mostly above about 0.92. This is one part of the list.
Test: chemical genetic growth profiling, strain panel (AID 1159580);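 also: tested at 20 µM; growth read once vehicle control cultures reached saturation at 30 °C; 1 = growth at the plate median or of vehicle wells; lower values mean less growth of the strain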
Settings: S. cerevisiae deletion strains, growth OD
[1] = locus YAL013W, strain DEP1, stronger effect = lower value
[2] = locus YBR229C, strain ROT2, stronger effect = lower value
[3] = locus YDL101C, strain DUN1, stronger effect = lower value
[4] = locus YDR150W, strain NUM1, stronger effect = lower value
[5] = locus YEL061C, strain CIN8, stronger effect = lower value
[6] = locus YGR078C, strain PAC10, stronger effect = lower value
[7] = locus YGR229C, strain SMI1, stronger effect = lower value
[8] = locus YHR030C, strain SLT2, stronger effect = lower value
[9] = locus YHR087W, strain rtc3, stronger effect = lower value
[10] = locus YJL187C, strain SWE1, stronger effect = lower value
[11] = locus YJR043C, strain POL32, stronger effect = lower value
[12] = locus YJR075W, strain HOC1, stronger effect = lower value
[13] = locus YKL190W, strain CNB1, stronger effect = lower value
[14] = locus YLR039C, strain RIC1, stronger effect = lower value
[15] = locus YLR058C, strain SHM2 (second series), stronger effect = lower value
[16] = locus YLR085C, strain ARP6, stronger effect = lower value
[17] = locus YLR262C, strain YPT6, stronger effect = lower value
[18] = locus YML094W, strain GIM5, stronger effect = lower value
[19] = locus YMR219W, strain ESC1, stronger effect = lower value
[20] = locus YMR263W, strain SAP30, stronger effect = lower value
[21] = locus YNL153C, strain GIM3, stronger effect = lower value
[22] = locus YNL298W, strain CLA4 (second series), stronger effect = lower value
[23] = locus YNL322C, strain KRE1, stronger effect = lower value
[24] = locus YNR030W, strain Alg12, stronger effect = lower value
[25] = locus YPL055C, strain LGE1, stronger effect = lower value
[26] = locus YPL241C, strain CIN2, stronger effect = lower value
[27] = locus YPR135W, strain CTF4, stronger effect = lower value
[28] = locus YMR307W, strain GAS1, stronger effect = lower value

Measured: normalized growth

O=c1[nH]c2cccnc2[nH]c1=O
inactive: [1] 0.999 | [2] 1.02 | [3] 1.01 | [4] 0.995 | [5] 1 | [6] 1.01 | [7] 0.997 | [8] 1.03 | [9] 1 | [10] 0.992 | [11] 1.01 | [12] 0.969 | [13] 0.995 | [14] 1 | [15] 1 | [16] 1.01 | [17] 0.979 | [18] 1.02 | [19] 1.03 | [20] 1.01 | [21] 1.04 | [22] 1.04 | [23] 0.998 | [24] 1.01 | [25] 0.965 | [26] 1.01 | [27] 1.06

O=c1[nH]c2ccccc2c2ccccc12
inactive: locus YAL040C, strain CLN3, stronger effect = lower value 1.04 | locus YCL061C, strain MRC1 (second series), stronger effect = lower value 1 | [4] 0.983 | locus YDR363W, strain ESC2, stronger effect = lower value 1.01 | locus YER002W, strain NOP16, stronger effect = lower value 0.987 | [28] 0.979 | locus YNL175C, strain NOP13, stronger effect = lower value 0.975 | locus YNL197C, strain WHI3, stronger effect = lower value 0.967 | locus YNL224C, strain SQS1, stronger effect = lower value 1.01 | [23] 0.983 | locus YOR083W, strain WHI5 (second series), stronger effect = lower value 0.945
active: [21] 0.779

CCCCCCCc1c(O)c2ccccc2[nH]c1=O
inactive: [1] 1.01 | [2] 0.998 | locus YCL061C, strain MRC1, stronger effect = lower value 1.01 | [3] 1 | [4] 0.962 | [5] 1.01 | [6] 1 | [7] 1.01 | [8] 0.989 | [9] 1 | [10] 1 | [11] 1 | [12] 1 | [13] 1.01 | [14] 1.01 | [15] 1.01 | [16] 1.01 | [17] 1.02 | [18] 1.01 | [19] 1.02 | [20] 1.01 | [28] 0.961 | locus YNL128W, strain TEP1, stronger effect = lower value 1.01 | [21] 1.01 | [22] 1.03 | [23] 0.997 | [24] 1.02 | [25] 1.02 | [26] 1.02 | [27] 1.07
